About 5,800 (36%) of roughly 16,000 compounds were called active. Another 23% or so got no clear call; they are omitted. The list shows a part of the results. Values without a mark were called inactive. The call rests on the fitted dose curve; in most records, active means well fitted curve in the direction sought with a large enough effect; inconclusive means small, poorly fitted or top-dose-only effect, or effect the other way; inactive means no such curve, though single readings can be large or run the other way.
Molecular target: Cytochrome P450 2C19 (Homo sapiens) (UniProt P33261)
Assay: Cytochrome panel assay with activity outcomes
Details: recombinant CYP, pro-luciferin dealkylation, luminescence, p450-cyp2c19; series mostly up to 57.1 µM
Procedure: The P450 gene superfamily is involved in the metabolism and clearance of xenobiotics. This assay used various human CYP P450 isozymes to measure the dealkylation of various pro-luciferin substrates to luciferin. The luciferin is then measured by luminescence after the addition of a luciferase detection reagent. Pro-luciferin substrate concentration in the assay was equal to its KM for its CYP P450 isozyme. Inhibitors and some substrates limit the production of luciferin, and decrease measured luminescence.
NCGC Assay Protocol Summary:
1, Reagent, 2 uL, Isozyme and Pro-Luciferin
2, Library compounds, 23 nl, 40 uM to 0.24 nM dilution series
3, Controls, 23 nl, Isozyme specific inhibitor
4, Reagent, 2 uL, NADPH regeneration solution
5, Incubation time, 60 min, Isozyme specific temperature
6, Reagent, 4ul, Detection reagent
7, Incubation time, 20 min, Isozyme specific temperature
8, Detection, 1 sec, ViewLux luminescent read
The luciferase-based P450-GloTM Screening Systems were obtained from Promega (Madison, WI) for CYP 1A2 (V9770), CYP 2C9 (V9790), CYP2 C19 (V9880), CYP 2D6 (V9890), and CYP 3A4 Luciferin-PPXE (V9910) and were adapted for 1,536-well microplates and an automated protocol. The control compounds furafylline for 1A2 (F124), sulfaphenazole for CYP 2C9 (S0758), ketoconazole for CYP 2C19 (K1003), quinidine for 2D6 (Q3625), and ketoconazole for 3A4 (K1003) were purchased from Sigma Aldrich (St. Louis, MO). Recombinant P450 enzymes were obtained from baculovirus constructs expressed in insect cells (BD/Gentest).
Medium-binding white solid Kalypsys plates used. Mixtures kept on ice. 1A2: 10 nM 1A2, 100 uM Luc-ME, 100 mM KPO4; 2C9: 10 nM 2C9, 100 uM Luc-H, 25 mM KPO4; 2C19: 5 nM 2C19, 10 uM Luc-H EGE, 50 mM KPO4; 2D6: 5 nM 2D6, 30 uM Luc-ME EGE, 100 mM KPO4; 3A4: 10 nM, 25 uM Luc-PPXE. All amounts are reflected in their final concentration, working concentration is 2x.
NADPH regeneration solution: 1.3 mM NADP+, 3.3 mM glucose-6-phosphate, 3.3 mM MgCl2, 0.4 U/mL glucose-6-phosphate dehydrogenase for all isozymes, 200 mM KPO4 for 3A4. Mixture prepared at RT but kept on ice during automated run.
RT incubation in auxilliary plate hotel for 1A2, 2D6, and 3A4; 37C for 2C9 and 2C19.
Keywords: P450, CYP1A2, CYP2C19, CYP2C9, CYP2D6, CYP3A4, Luciferase, MLSMR, MLSCN, NIH Roadmap, qHTS, NCGC
On the % scale 0 is the no-effect control and ±100 the full control effect.

Chain of Cytochrome P450 2C19 (Homo sapiens) (P33261 whole entry, looked up): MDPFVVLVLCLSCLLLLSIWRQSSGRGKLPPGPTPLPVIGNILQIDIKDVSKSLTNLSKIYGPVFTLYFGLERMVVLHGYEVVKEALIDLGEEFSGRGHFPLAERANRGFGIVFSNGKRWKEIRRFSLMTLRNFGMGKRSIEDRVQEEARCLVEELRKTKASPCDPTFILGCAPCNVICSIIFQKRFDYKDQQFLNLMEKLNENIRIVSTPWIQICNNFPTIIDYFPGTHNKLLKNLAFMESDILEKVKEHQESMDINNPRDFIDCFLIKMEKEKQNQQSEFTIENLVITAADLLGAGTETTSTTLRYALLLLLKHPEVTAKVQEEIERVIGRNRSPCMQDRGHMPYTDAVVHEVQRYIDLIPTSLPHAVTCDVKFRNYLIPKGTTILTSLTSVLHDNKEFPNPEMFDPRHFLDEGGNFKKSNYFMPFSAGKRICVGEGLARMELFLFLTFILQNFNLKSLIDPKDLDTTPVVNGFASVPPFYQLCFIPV

| SMILES | AC50 | activity, negative = inhibition |
| --- | --- | --- |
| c1ccc(CN2CC[C@@]3(CCCNC3)C2)cc1 | inactive |  |
| O=C(Oc1ccccc1)N1CCC2(CCCN(C(c3ccccc3)c3ccccc3)C2)CC1 | inactive |  |
| COc1cc2ccccc2c2cc([N+](=O)[O-])oc12 |  | -34.1% [at 11.4 µM] |
| c1csc(CN2CC[C@@]3(CCCNC3)C2)n1 | inactive |  |
| O[C@@H]1[C@@H]2c3cc4c(cc3CN3CCC(=C[C@@H]1O)[C@H]23)OCO4 |  | 10.7% [at 25.6 µM] |
| CN(C)[C@@H]1C(=O)C(C(N)=O)=C(O)[C@]2(O)C(=O)C3=C(O)c4c(O)cccc4[C@](C)(O)[C@H]3C[C@@H]12 |  | -41.8% [at 11.4 µM] |
| N=C(N)n1cc(/C=N\N=C(N)N)cn1 |  | 16.3% [at 11.4 µM] |
| O=C(O)/C=C(\CC(=O)O)C(=O)O |  | -16.7% [at 11.4 µM] |
| CN1CCC(c2c[nH]c3ccc(O)cc23)CC1 | inactive |  |
| CC1(C)CCC(C)(C)c2c1ccc(O)c2Cc1c(O)ccc2c1C(C)(C)CCC2(C)C |  | -38.9% [at 11.4 µM] |
| CC(Oc1ccc(-c2ccccc2)cc1)C(=O)O (stereo unspecified) | 28.2 µM (active) |  |
| Brc1c(NC2=NCCN2)ccc2nccnc12 | inactive |  |
| c1ccc(CN2CCCC3(CCNCC3)C2)cc1 | inactive |  |
| CC[C@H](C)C(=O)O[C@@H]1[C@H](O)[C@@H]2[C@H](CN3C[C@@H](C)CC[C@@H]3[C@@]2(C)O)[C@@H]2C[C@@]34O[C@@]5(O)[C@@H](OC(=O)[C@](C)(O)CC)CC[C@@]3(C)[C@H]5[C@H](OC(C)=O)[C@@H](OC(C)=O)[C@H]4[C@]12O | inactive |  |
| CCCN1CCO[C@@H]2c3cc(O)ccc3OC[C@@H]21 | 10 µM (active) |  |
| CC(=O)O[C@H]1C[C@@H](O[C@@H]2[C@H](C)O[C@H](O[C@@H]3[C@H](C)O[C@H](O[C@@H]4CC[C@@]5(C)[C@@H](CC[C@]6(C)[C@]5(C)C[C@H](O)[C@]5(C)[C@@H](C7=CC(=O)OC7)CC[C@@]56O)C4)C[C@@H]3O)C[C@@H]2O)O[C@@H](C)[C@H]1O[C@H]1O[C@@H](CO)[C@@H](O)[C@@H](O)[C@@H]1O |  | 15.7% [at 25.6 µM] |
| NCCCC[C@H](N[C@@H](CCc1ccccc1)C(=O)O)C(=O)N1CCC[C@H]1C(=O)O | inactive |  |
| c1csc(CN2CCCC3(CCNCC3)C2)n1 | inactive |  |
| Cc1ccc(CCN2CC(C(=O)N3CCC4(CC3)OCCO4)CC2=O)cc1 (stereo unspecified) | inactive |  |
| Cc1ccccc1-c1cncnc1NCCc1cnc[nH]1 | 0.0501 µM (active) |  |
| CN(C)CCC=C1c2ccccc2CCc2ccccc21 | inactive |  |
| CCCN(C/C=C\I)[C@@H]1CCc2ccc(O)cc2C1 | 1 µM (active) |  |
| Cc1nc2ccccc2cc1C[N+]12CN3CN(CN(C3)C1)C2 |  | -23.7% [at 11.4 µM] |

| SMILES | AC50 | activity, negative = inhibition |
| --- | --- | --- |
| CN1C(=O)CCS(=O)(=O)[C@@H]1c1ccc(Cl)cc1 | inactive |  |
| C[C@]12N[C@@H](Cc3ccccc31)c1ccccc12 | inactive |  |
| CSCC[C@@H](N)P(C)(=O)O |  | 29.3% [at 11.4 µM] |
| C[C@]12CC[C@@H]3[C@H](CCC4=CC(=O)CC[C@]43C)[C@]1(O)CC[C@@]2(O)C(=O)CO |  | 24.8% [at 11.4 µM] |
| Cc1c(C(=O)c2ccc3ccccc3c2)c2cccc3c2n1[C@H](CN1CCOCC1)CO3 | inactive |  |
| O=P(Nc1ccccc1)(Nc1ccccc1)Oc1cccc(Cl)c1 | 5.01 µM (active) |  |
| CCOC(=O)[C@@H]1[C@@H]2c3ccccc3-c3ccccc3[C@H]2C[C@H]1O | 2 µM (active) |  |
| C[N+](C)(C)CC#CCN1CCCC1=O | inactive |  |
| COC1(CS(=O)c2ccccc2)CCN(CCc2c[nH]c3ccc(F)cc23)CC1 (stereo unspecified) | inactive |  |
| C[C@H](N)c1cccc(Cl)c1Cl | inactive |  |
| O=[N+]([O-])c1cc(O)c(O)c([N+](=O)[O-])c1 | inactive |  |
| C[C@@H](C(=O)OC1C[C@H]2CC[C@@H](C1)N2C)c1ccc(Br)cc1 (stereo partly specified) | inactive |  |
| Cc1cc(OCC(=O)OC(C)C)c2c3c(c(=O)oc2c1)CCCC3 | 3.55 µM (active) |  |
| CN1CCN(c2ccc([N+](=O)[O-])c3[nH]o[n+](=O)c23)CC1 |  | -37.2% [at 11.4 µM] |
| C[C@@]12CC[C@H]3[C@@H](CC[C@@H]4C[C@H]5S[C@H]5C[C@]43C)[C@H]1CC[C@H]2O | 0.0631 µM (active) |  |
| O=C(O)CCCc1ccc(N(CCCl)CCCl)cc1 | inactive |  |
| COc1ccc2c(c1OC)C(=O)O[C@H]2[C@H]1c2cc3c(cc2CCN1C)OCO3 | 1.26 µM (active) |  |
| NCCCNCCSP(=O)(O)O | inactive |  |
| CN1[C@@H](CC(=O)c2ccccc2)CCC[C@@H]1C[C@@H](O)c1ccccc1 | inactive |  |
| COc1ccc2c3c1O[C@@H]1C(=O)CC[C@@]4(O)[C@@H](C2)N(CC2CC2)CC[C@]314 | inactive |  |
| COc1ccn(C)c(=O)c1C#N |  | 41% [at 25.6 µM] |
| CC12CN3CC(C)(CN(C1)C31CCSCC1)C2=O | inactive |  |
| CC(=O)N1CCC2(CC1)CC(=O)c1cc(OCC(=O)N3CCN(C)CC3)ccc1O2 | inactive |  |
